Rows were chosen to be rich in hits. Some 3.1% of all compounds tested hit in one or more screens of this group.
KKLEB tox: CF airway cell cytotoxicity counter-screen; KKLEB CF airway cells viability, ATPlite luminescence, overnight; stronger effect = lower value; cells stimulated with P. aeruginosa culture filtrate; activity change (cytotoxicity), % at 5 µM; 360,000 tested, 0.36% active;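 active = corrected activity change at or below -50% at 5 µM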
CF NFkB inh: blocks PAF-induced NF-kB reporter in cystic fibrosis cells. KKLEB NF-kB-GFP reporter, GFP fluorescence overnight. inhibition, % at 5 µM. 360,000 tested, 0.86% active. AID 588850;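 active = at least 50% inhibition at 5 µM, scaled per plate between neutral and stimulator controls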;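 also: PAF is a Pseudomonas aeruginosa culture filtrate used as stimulus; plate controls were PAF-stimulated DMSO wells for no effect and unstimulated DMSO wells for full effect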
TRPM1 prom inh: MITF TRPM1 promoter inhibition in SK-MEL-5 cells; SK-MEL-5 TRPM1 promoter luciferase, 24 h; inhibition, % at 12.5 µM; 330,000 tested, 0.83% active;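 active = mean inhibition across replicates of 60% or more, whatever share of single replicates reaches that level; inconclusive = some that reach 60%, reason not given; inactive = mean inhibition across replicates below 60%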
Peg3 prom inh: inhibitors of Peg3 promoter; HeLa PEG-Prom luciferase reporter, luminescence, overnight; inhibition, % at 20 µM; 360,000 tested, 1.7% active; AID 588405;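 active = inhibition of at least 50% at 20 µM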
HIF-2a block: HIF-2a inhibition | 786-0 RCC cells HIF-2a reporter, luciferase luminescence, overnight | inhibition, % at 18.8 µM | AID 624352 | 360,000 tested, 0.72% active;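 active = inhibition of the luminescence signal of 40% or more relative to plate controls, in a single-dose primary screen at 18.75 µM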
ABHD5 PLIN5 PPI: blocks binding of human ABHD5 to perilipin-5; Split G. princeps luciferase complementation, luminescence, 4 h; inhibition, % at 4 µM; 360,000 tested, 0.78% active;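 active = inhibition above the mean inhibition across every tested compound plus 3 SD, cut at about 22% in these data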;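 also: 0% = DMSO only wells and the 100% control is not disclosed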
Mdm2-MdmX confirm: confirmation of inhibitors of human Mdm2/MdmX interaction, set 2 | shares compounds with HIF-2a block | SaOS-2 split-luciferase Mdm2/MdmX complementation, luminescence | inhibition, % at 8 µM | 740 tested, 99% active | AID 504601;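 active = mean inhibition of the luminescence signal across two replicates at or above 26 percent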
HIF-2a conf: confirmation of HIF-2a inhibitors; 786-0 RCC cells, HIF-2a luciferase reporter luminescence, overnight; shares compounds with HIF-2a block; 1,800 tested, 56% active; inhibition, % at 18.8 µM; AID 651580;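 active = mean inhibition across four replicates of at least 40 percent at the single tested concentration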
HIF-1a cs: HIF-1a inhibition counter-screen for HIF-2a hits | shares compounds with HIF-2a block | MiaPaCa-2 HIF-1a luciferase reporter, desferoxamine, overnight | inhibition, % at 18.8 µM | 1,800 tested, 72% active;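 active = mean inhibition of the reporter signal across four replicates at the single tested dose of 50% or more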
* = called active by the depositor; ? = inconclusive; nt = not tested or not shown; ! = repeats disagree.

SMILES | KKLEB tox | CF NFkB inh | TRPM1 prom inh | Peg3 prom inh | HIF-2a block | ABHD5 PLIN5 PPI | HIF-2a conf | HIF-1a cs | others
Cc1ccc2[nH]c3c(c2c1)CCCC3C(N)=O (stereo not given) | 8.5 | -4.4 | -2.3 | 18.6 | -5.6 | 14.0 | nt | nt
Cc1ccc(C2=NN(C(=O)CCl)C(c3ccco3)C2)o1 (stereo not given) | -16.7 | 27.0 | 58.9 | 68.7* | 11.2 | 14.8 | nt | nt | Mdm2-MdmX confirm=103.0*
CC(C)C[C@H](NC(=O)c1nc[nH]c1C(=O)N1CCN(C(=O)OC(C)(C)C)CC1)C(=O)OC(C)(C)C | -10.0 | 18.6 | nt | -3.6 | -10.9 | -9.0 | nt | nt | Mdm2-MdmX confirm=99.2*
Cc1oc(-c2ccc(Cl)cc2)nc1CN1CCC(C(=O)NCCCN2CCOCC2)CC1 | -6.6 | 15.4 | 3.8 | -7.2 | 2.6 | 2.4 | nt | nt
CCCCCOc1ccc(/C=C/c2c([N+](=O)[O-])c(=O)n(C)c(=O)n2C)cc1 | 10.4 | 0.2 | 1.0 | 31.0 | 42.0* | -3.7 | 11.6 | 0.8
Cn1c(-c2ccc(C#N)cc2)c(C#Cc2ccccc2)c2ccccc21 | 10.2 | -6.9 | 2.3 | -30.2 | -73.8 | 7.9 | nt | nt
Cn1c(=O)c2c(SCc3ccccc3)nc(C3CC3)nc2n(C)c1=O | -9.8 | -10.0 | -4.2 | -13.8 | -30.9 | 0.9 | nt | nt
Cc1ccc(Cl)c(NC(=O)COC(=O)c2ccccc2C(=O)c2ccc(Cl)c([N+](=O)[O-])c2)c1Cl | -99.0* | 94.5* | 87.3* | 99.8* | 97.2* | 5.9 | 3.9 | 107.5*
Cn1cc(CCC(=O)N2CCCC(CCC(=O)NCc3ccc(F)c(F)c3)C2)cn1 (stereo not given) | 3.3 | -1.7 | -15.6 | -49.0 | -69.4 | -0.3 | nt | nt
COC(=O)COc1ccc(S(=O)(=O)NCCC2=CCCCC2)cc1Cl | 12.0 | -9.6 | -14.8 | 15.1 | 56.6* | -3.4 | 22.1 | -9.3
CCCC(NC(=O)CCc1c(C)c2cc3c4c(oc3c(C)c2oc1=O)CCCC4)C(=O)O (stereo not given) | 7.1 | 14.3 | 2.1 | -47.3 | 52.1* | -0.2 | 66.8* | 50.5*
Cc1ccc(C(=O)Nc2cccc(C(F)(F)F)c2)cc1NC(=O)c1c[nH]c2cc(C(F)(F)F)ccc2c1=O | 14.6 | 18.1 | 0.6 | 0.9 | -0.8 | 1.7 | nt | nt
Cc1cc(C)c2cc3c(N)c(C(=O)Nc4c(C)[nH]c(=O)[nH]c4=O)sc3nc2c1 | -0.9 | 2.9 | 29.7 | 37.7 | 69.2* | 5.0 | 28.0 | 65.7*
O=C(C[C@H]1C=C[C@@H](NS(=O)(=O)c2ccccc2)[C@@H](CO)O1)NCc1ccc(Cl)c(Cl)c1 | nt | nt | nt | nt | 12.2 | 5.7 | nt | nt
O=C(Nc1ccc(Cc2ccncc2)cc1)c1cccc([N+](=O)[O-])c1 | -4.2 | -10.7 | -5.1 | -78.0 | -94.3 | 0.3 | nt | nt
O=C(NCCN1C(=O)S/C(=C\c2ccc(Cl)c([N+](=O)[O-])c2)C1=O)C1=COCCO1 | 15.8 | 8.1 | 28.9 | 93.2* | 43.5* | 15.6 | -2.3 | 104.4*
O=C(Nc1ccncc1)c1ccc(Cl)c(S(=O)(=O)N2CCc3ccccc32)c1 | -30.9 | 26.0 | 38.2 | 44.8 | 49.9* | -6.1 | -7.1 | 7.7
Cc1ccc2sc(N(CCCN(C)C)C(=O)c3ccc(S(=O)(=O)N4CCCCCC4)cc3)nc2c1C | 18.3 | 6.7 | 6.4 | 34.8 | -3.5 | 9.5 | nt | nt
O=C(NC(=S)Nc1ccccc1N1CCCC1)c1ccco1 | -6.2 | 9.4 | 14.5 | -18.3 | 75.9* | -14.0 | -7.9 | 6.6
Oc1ccc(NCc2cccs2)cc1 | 2.3 | 14.3 | -2.8 | 5.9 | 57.2* | -36.3 | 25.5 | 78.0*
CCOc1cc(/C=N/O)ccc1OCc1ccc([N+](=O)[O-])cc1 | 0.8 | -33.2 | -27.0 | -15.0 | -25.5 | 9.5 | nt | nt
Clc1ccc2nnnc(-c3ccccc3)c2c1 | 2.0 | 6.7 | -9.4 | 17.2 | 83.0* | -0.5 | 71.2* | 103.2*
